An excerpt weighted towards active compounds, which were near 9.5% of everything screened.
Pf growth 48h: P. falciparum growth inhibition at 48 hours (one generation). P. falciparum luciferase growth in erythrocytes, 48 h. actives 5.9% (n = 310,000). AID 504832. Potency, µM (doses to about 28.7 µM), for inactives: at the top dose activity change, negative = inhibition, hits mostly inhibitors; also: % is scaled to controls: 0 for no effect and ±100 for the full control effect
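First compound was added to culture medium, then infected red cells at 0.1% parasitemia and 2% hematocrit (final). After incubation at 37 C under 5% CO2, luciferase detection reagent was dispensed and light output recorded.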
NS1 function inh: influenza NS1 inhibition; AID 2326; Potency, µM (series often up to 46.1 µM), for inactives: at the highest dose activity, positive = more growth; actives 0.4% (n = 270,000); calls by dose curve; also: actives are rising curves; nearly all actives have a fitted effect of over 50% in size
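Growth recovery, yeast-based: influenza A NS1 expressed in S. cerevisiae causes slow growth, and suppressors are detected by OD600. The parent strain without NS1 is used as positive control.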
SARS PLpro yeast: SARS-CoV PLP inhibition in yeast; S. cerevisiae expressing SARS-CoV PLpro, growth rescue; Potency, µM (doses to about 32.9 µM), inactives show top-dose activity, positive = growth rescue, most hits filed as activators; actives 0.19% (n = 330,000); AID 485353; calls by dose curve; also: 0% is about no effect; nearly all actives have a fitted effect of over 55% in size
Pf growth 96h: P. falciparum growth inhibition at 96 hour, primary screen for plastid delayed-death inhibitors. P. falciparum luciferase reporter growth, 96 h. Potency, µM (highest dose often 28.7 µM), for inactives: top-dose activity change, negative = inhibition, usual class: inhibitors. actives 6.9% (n = 320,000). AID 504834; also: % is scaled to controls: 0 for no effect and ±100 for the full control effect
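Two parasite generations (96 h, 37 C, 5% CO2) of compound exposure in infected erythrocytes (0.05% parasitemia, 2% hematocrit). Luciferase-reporter P. falciparum; decreased luminescence indicates inhibited growth, aimed at apicoplast-acting delayed death.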
RE007 growth inh: less growth of the S. pombe RE007 Vpr strain. AID 651644. Potency, µM (titrated, usually from 92.2 µM), inactives show at the highest dose activity change, negative = less growth, actives largely listed as inhibitors. actives 0.21% (n = 360,000). S. pombe RE007 Vpr strain, BacTiter-Glo ATP luminescence, 24 h; active = well fitted falling curve with a large enough effect; inconclusive = small, poorly fitted or top-dose-only effect; inactive = no such curve, though single readings can be large or run the other way; also: % is scaled to controls: 0 for no effect and ±100 for the full control effect; nearly all actives have a fitted effect of over 50% in size
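Fission yeast strain RE007, carrying one chromosomally integrated HIV-1 vpr copy, was seeded at OD 0.01 in PMG+AL medium with 23 nL pinned compound. After 24 h at 30 °C and 99% humidity, viability was read by BacTiter-Glo luminescence.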
Starred values were filed as active, the others as inactive; i = inactive; ? = inconclusive; . = no result given; [ ] = another dose, or the depositor's remark. Unless noted, calls follow the shape of the dose curve; as a rule, active = well fitted inhibition curve with a large enough effect; inconclusive = small, poorly fitted or top-dose-only effect, or another doubt; inactive = no such curve, though single readings can be large or run the other way. Potency is read from the fitted curve at half-maximal effect.

SMILES	Pf growth 48h	NS1 function inh	SARS PLpro yeast	Pf growth 96h	RE007 growth inh
CCOC(=O)CNC(c1ccccc1)c1cc(Br)ccc1NC(C)=O (stereo unspecified)	?	-2%	0%	-26%	-14%
O=C(NCC[C@H]1CC[C@H](NS(=O)(=O)c2ccccc2F)[C@@H](CO)O1)c1ccc(F)cc1	.	.	.	.	-4%
O=C(NC1CCCCC1)C1CC(=O)N(c2cccc([N+](=O)[O-])c2)C1 (stereo unspecified)	-1%	.	1%	37%	1%
CC(=O)Nc1ccccc1Nc1cc(C#N)c(C#N)cc1[N+](=O)[O-]	?	-5%	3%	7.4µM*	-2%
CN1CCN(C(=O)/C=C/c2ccc([N+](=O)[O-])o2)CC1	12µM*	-3%	2%	?	.
CC(Sc1nc2ccccc2c(=O)n1CC1CCCO1)C(=O)N(C)Cc1ccccc1 (stereo unspecified)	?	.	3%	10µM*	-4%
CC1(c2nnnn2-c2ccc3c(c2)OCCO3)CCC(=O)N1CC1CCCCC1 (stereo unspecified)	.	.	.	.	3%
CCc1nn2cc(C(=O)c3cc(Cl)ccc3O)cnc2c1-c1ccc(F)cc1	6.6µM*	-3%	-92%	?	0%
NC(=O)c1ccc(NC(=O)CN2CCN(C(=O)c3ccco3)CC2)cc1	12%	-4%	-4%	2.3µM*	-1%
O=C(Cn1cnnn1)NC1CCCN(Cc2ccccc2F)C1 (stereo unspecified)	15%	3%	4%	5.2µM*	3%
Cc1nc2sccn2c(=O)c1S(=O)(=O)N1CCN(c2ccccc2)CC1	-8%	0%	-1%	14%	4%
Cc1ccc(C2=NN3C(=O)c4ccccc4C3C2)cc1 (stereo unspecified)	?	-4%	0%	8.3µM*	-25%
C[C@@H]1CC=C[C@H]2[C@H]1C(=O)N(Cc1ccccc1)[C@H]2c1ccc2ccccc2c1	10µM*	-102%	-16%	3.7µM*	7%
Cc1ccc(-c2ccc([C@H]3[C@H]4C=CC[C@@H](C)[C@@H]4C(=O)N3Cc3ccccc3)c(F)c2)cc1	12µM*	28%	-6%	10µM*	11%
O=C(NCC(c1ccco1)N1CCN(c2ccccc2F)CC1)C1CCCCC1 (stereo unspecified)	12µM*	.	-2%	-23%	-5%
CC1(C(=O)NCc2cccc3ccccc23)CCN1Cc1ccccc1OC(F)F (stereo unspecified)	.	.	.	.	-15%
COC(=O)c1ccc(C(c2c(C)n(C)n(-c3ccccc3)c2=O)c2c(C)n(C)n(-c3ccccc3)c2=O)cc1	?	10%	-4%	6.6µM*	0%
O=C(CCCCn1c(=O)c2ccccc2n(Cc2ccc(F)cc2)c1=O)NCc1ccco1	?	5%	2%	3.3µM*	24%
Cc1ccc(CNC(=O)CCS(=O)(=O)c2cc(Br)cc3c2N(C(=O)C2CC2)CC3)o1	2.6µM*	9%	2%	12µM*	-22%
COc1ccc(CC(N)c2csc(Nc3nc(C)cnc3C)n2)cc1 (stereo unspecified)	.	.	.	.	-1%[18.4 µM]
O=C1C=C(c2ccc3ccccc3c2)C[C@@H](c2ccc(Cl)cc2)C1	?	.	0%	81%	3%
OC(CN(c1ccccc1)c1ccccc1)Cn1cnc2ccccc21 (stereo unspecified)	12µM*	-105%	-9%	i	-2%
O=C(c1cc(-c2cccc(Br)c2)nc2ccccc12)N1CCCC1	?	-25%	-15%	87%	-1%
O=C(O)c1[nH]c2ccccc2c1-c1ccccc1	.	-1%	6%	10%	3%
CCN1/C(=C/c2ccc3cc(C)ccc3[n+]2CC)Sc2cc(C)c(C)cc21	2.1µM*	-51%	-7%	2%	?
SMILES	Pf growth 48h	NS1 function inh	SARS PLpro yeast	Pf growth 96h	RE007 growth inh
COc1cccc(Nc2nc(-c3sc(NC(=O)c4ccccc4)nc3C)cs2)c1	5.2µM*	2%	-2%	4.1µM*	-20%
COc1ccc(Cl)cc1-c1cc(C(=O)Nc2ccc(C(C)(C)C)cc2)[nH]n1	.	.	.	.	-2%
Cc1ccc(Cn2c(=N)c(C(=O)NC3CCCCC3)cc3c(=O)n4ccccc4nc32)cc1	4.1µM*	7%	-3%	2.9µM*	8%
O=C(O)COc1ccccc1/C=N/NC(=O)C(O)c1ccccc1 (stereo unspecified)	5%	0%	0%	-42%	1%
CNCC(=O)NC(CCCN=C(N)N)C(=O)NC(C(=O)NC(Cc1ccc(O)cc1)C(=O)NC(C(=O)NC(Cc1cnc[nH]1)C(=O)N1CCCC1C(=O)NC(C)C(=O)O)C(C)C)C(C)C (stereo unspecified)	-3%	.	.	4%	.
CCCNC(=O)c1cc(C2CCCN(C(=O)c3ccc(NC(C)=O)cc3)C2)on1 (stereo unspecified)	.	.	.	.	0%
CCC1CN(S(=O)(=O)c2cc(-c3cc(C)no3)ccc2OC)c2cc(C)ccc2O1 (stereo unspecified)	10µM*	7%	-2%	?	1%
Cc1ccc(C2=NNC(=O)C(c3ccc(Cl)cc3)C2)cc1 (stereo unspecified)	-6%	-6%	-2%	.	-15%
NNC(=O)c1ccc(Oc2cc(Cl)cc(Cl)c2)o1	12%	3%	-1%	3%	12%
O=C(O)c1cc(O)c2c(c1)[C@H]([C@H]1c3cc(C(=O)O)cc(O)c3C(=O)c3c(O[C@@H]4OC(CO)C(O)C(O)C4O)cccc31)c1cccc(O[C@@H]3OC(CO)C(O)C(O)C3O)c1C2=O (stereo partly specified)	-5%	.	.	-2%	.
COc1ccc2c(c1)[C@H]1[C@H](CO2)[C@H](c2ccccc2)[C@]2(C)C(=O)Nc3ccc(Cl)cc3C(=O)N12	.	.	.	.	-9%
O=C(NCc1ccc(F)cc1F)[C@@H]1CCCN1C(=O)[C@@H]1CCCN1C(=O)c1cccs1	.	.	.	.	-11%
COC(=O)/C=C1/S/C(=N/NC(=O)c2ccccc2OC)NC1=O	?	-39%	?	12µM*	16%
CC1(OC(=O)CCc2ccccc2)C(=O)C=C2C=C3CCCN3C=C2C1=O (stereo unspecified)	53%	4%	1%	51%	-1%
O=C1C=C(c2ccc(O)cc2)C[C@@H](c2ccc(Cl)cc2)C1	3.7µM*	.	2%	2.3µM*	-14%
Cc1ccc(CNCC(O)(c2ccc(F)cc2)c2ccc(F)cc2)cc1	?	1%	4%	4.7µM*	-4%
CCOC(=O)N1CCN(C2CC(=O)N(c3ccccc3)C2=O)CC1 (stereo unspecified)	5%	3%	-8%	3%	-15%
CCCOc1ccc(C2CC(=O)Nc3cc(OC)c(OC)cc32)cc1 (stereo unspecified)	-8%	7%	-5%	?	4%
COC(=O)[C@]1(Cc2ccccc2)N[C@H](c2ccc(-c3ccc(Cl)c(Cl)c3)cc2)[C@@H]2C(=O)N(C)C(=O)[C@@H]21	5.9µM*	.	0%	9.3µM*	-1%
Cc1cc(C)c2c(c1)/C(=c1/sc3n(c1=O)CN(c1ccccc1)CN=3)C(=O)N2	6%	3%	-2%	-4%	-11%
O=C(O)c1ccccc1OC(C(=O)Nc1cc(Cl)cc(Cl)c1)c1ccccc1 (stereo unspecified)	12µM*	1%	0%	?	3%
